Drawing on PubChem BioAssay (NCI), this text covers growth for nine molecules.

Test systems include SR leukemia; RPMI-8226 leukemia; OVCAR-8 ovarian; OVCAR-4 ovarian; SK-OV-3 ovarian; IGROV1 ovarian; OVCAR-3 ovarian; NCI/ADR-RES ovarian; T-47D breast; BT-549 breast; MDA-MB-435 melanoma; MCF7 breast; HCT-116 colon; HCC-2998 colon; KM12 colon; MDA-MB-468 breast; HS 578T breast; SW-620 colon; OVCAR-5 ovarian.
Assay in all cases: NCI-60 one-dose screen, 48 h (100 = growth as untreated, 0 = no growth, -100 = all killed)
Common to all, as to details: 10 µM unless noted

About 83,000 compounds went through this panel and 20% of them were active in at least one assay; those are over-represented in the sample as a whole.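 Note: values are percent growth. 100 is the growth of untreated cells, values between 100 and 0 indicate rising inhibition; between -100 and 0 indicates cell death.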 Unmarked numbers belong to inactive results. Activity calls are given as the source filed them. Rule for the calls: active = growth percent below 10; inactive = the rest.

As to `Nc1cc2ccccc2c(=O)n1NC(=O)c1ccc(I)cc1`, the growth was 88.3% with SR leukemia; 98% with RPMI-8226 leukemia; 101% in the assay with OVCAR-8 ovarian; 100% in the assay on OVCAR-4 ovarian; 91.9% in the assay on SK-OV-3 ovarian; 106% in the assay with IGROV1 ovarian. For the same molecule, the growth is 104% in the assay on OVCAR-3 ovarian; 101% with NCI/ADR-RES ovarian; 101% in the assay on T-47D breast; 108% in the assay on BT-549 breast; 100% with MDA-MB-435 melanoma; 93.2% in the assay on MCF7 breast. Moreover, the growth is 98% in the assay on HCT-116 colon, 114% in the assay with HCC-2998 colon, 103% in the assay on KM12 colon and 98.9% in the assay with MDA-MB-468 breast.
Consider `Cn1cc(-c2cc3nc(-c4c[nH]c5ccc(Cl)cc45)cc(N)n3n2)c2ccccc21`, for which the growth in the assay with SR leukemia is 5.34% (active); in the assay with RPMI-8226 leukemia it was -38.7% (active); with OVCAR-8 ovarian, -64.7% (active); in the assay with OVCAR-4 ovarian it was -67.4% (active); with SK-OV-3 ovarian it was -86.5% (active); in the assay with OVCAR-3 ovarian it was -62.7% (active). Moreover, the growth was -27.1% (active) in the assay on HS 578T breast; -29.7% (active) in the assay with NCI/ADR-RES ovarian; -73.9% (active) in the assay on T-47D breast; -74% (active) with BT-549 breast; -84.7% (active) in the assay on MDA-MB-435 melanoma; -39.3% (active) in the assay with SW-620 colon. In addition, the growth in the assay with MCF7 breast is -73.7% (active); in the assay with HCT-116 colon, -88.3% (active); in the assay with HCC-2998 colon, -78% (active); in the assay on KM12 colon, -70.3% (active); with MDA-MB-468 breast, -73.5% (active).
On to `COc1ccc(C(SCCNCc2cc(N(C)C)ccn2)(c2ccccc2)c2ccccc2)cc1`, for which the growth in the assay with SR leukemia was -43.2% (active); with RPMI-8226 leukemia, -27.1% (active); in the assay on OVCAR-8 ovarian, -5.35% (active); with OVCAR-4 ovarian it was 22.3%; in the assay with SK-OV-3 ovarian it was -5.07% (active); with OVCAR-3 ovarian it was -1.36% (active). Also, the growth in the assay with HS 578T breast is -23.1% (active); with NCI/ADR-RES ovarian it was -46.1% (active); with T-47D breast, -9.47% (active); in the assay on BT-549 breast, -13.4% (active); in the assay with MDA-MB-435 melanoma, -53.7% (active); in the assay with SW-620 colon, -50.5% (active). For the same molecule, the growth was -48.5% (active) in the assay with MCF7 breast; -27% (active) in the assay on HCT-116 colon; -81.9% (active) in the assay on HCC-2998 colon; -9.54% (active) in the assay on KM12 colon; -58.2% (active) in the assay with MDA-MB-468 breast.
Take `COc1ccc(C(=O)/C=C/c2cccc(Cl)c2Cl)cc1S(N)(=O)=O`: the growth was -8.84% (active) with RPMI-8226 leukemia; -64% (active) in the assay with OVCAR-8 ovarian; -7.8% (active) in the assay on OVCAR-5 ovarian; 35.9% with OVCAR-4 ovarian; 43.3% in the assay on SK-OV-3 ovarian; 10.1% with IGROV1 ovarian. Besides, the growth in the assay on OVCAR-3 ovarian is -56.1% (active); in the assay with HS 578T breast, 35.6%; with NCI/ADR-RES ovarian it was 13.3%; in the assay with T-47D breast it was -17.3% (active); in the assay on MDA-MB-435 melanoma it was 14.3%; in the assay with SW-620 colon, -47.3% (active). For the same molecule, the growth with MCF7 breast was -39.7% (active); in the assay with HCT-116 colon it was -98% (active); in the assay on HCC-2998 colon, -48.5% (active); with KM12 colon it was -62.3% (active).
For the molecule `c1ccc(-c2csc(Nc3cccc(Nc4nc(-c5ccccc5)cs4)c3)n2)cc1`, the growth in the assay on RPMI-8226 leukemia was 49.3%; in the assay on OVCAR-8 ovarian, 39.9%; in the assay with OVCAR-5 ovarian, 64.5%; in the assay with OVCAR-4 ovarian, 37.6%; in the assay on SK-OV-3 ovarian, 97.5%; in the assay with IGROV1 ovarian, 34.1%. For the same molecule, the growth in the assay with OVCAR-3 ovarian is 53.2%; in the assay on HS 578T breast it was 56.5%; in the assay on NCI/ADR-RES ovarian it was 26.1%; in the assay with T-47D breast, 24%; with BT-549 breast, 31.7%; in the assay with MDA-MB-435 melanoma, 44.7%. The growth with SW-620 colon is 66.2%; with MCF7 breast, 15.6%; in the assay with HCT-116 colon, 40%; in the assay on HCC-2998 colon, 35.5%; in the assay with KM12 colon, 1.06% (active); in the assay with MDA-MB-468 breast it was 39.2%.
On to `Cc1cc(C)n(-c2ccc3nnc(-c4ccccc4)n3n2)n1`, for which the growth is 119% in the assay on RPMI-8226 leukemia; 96.9% with OVCAR-8 ovarian; 128% in the assay with OVCAR-5 ovarian; 92.9% in the assay on OVCAR-4 ovarian; 128% with SK-OV-3 ovarian; 111% in the assay with IGROV1 ovarian. In addition, the growth in the assay on OVCAR-3 ovarian was 91.6%; in the assay with HS 578T breast, 117%; with NCI/ADR-RES ovarian, 76.1%; in the assay on T-47D breast, 95.5%; in the assay with MDA-MB-435 melanoma it was 106%; in the assay on SW-620 colon, 103%. The growth in the assay with MCF7 breast is 89.9%; with HCT-116 colon, 106%; in the assay with HCC-2998 colon it was 103%; in the assay on KM12 colon, 97.4%.
With `COc1cc(OC)cc(C(=O)Nc2cccc(-c3cn(-c4ccc(S(N)(=O)=O)cc4)nn3)c2)c1`, the growth in the assay with RPMI-8226 leukemia is 114%; in the assay on OVCAR-8 ovarian it was 39.4%; in the assay on OVCAR-5 ovarian it was 113%; in the assay with OVCAR-4 ovarian, 72%; in the assay with SK-OV-3 ovarian, 47.5%; in the assay on IGROV1 ovarian, 99.5%. Moreover, the growth in the assay with OVCAR-3 ovarian is 90.9%; in the assay with HS 578T breast, 70.3%; in the assay on NCI/ADR-RES ovarian, 94.4%; in the assay on T-47D breast, 87.8%; in the assay on MDA-MB-435 melanoma, 97.2%; in the assay with SW-620 colon, 99.6%. Also, the growth in the assay with MCF7 breast is 77.3%; in the assay on HCT-116 colon, 94%; in the assay with HCC-2998 colon, 107%; with KM12 colon it was 87.9%.
For `Cc1cc(N=C2NC(=O)CS2)n[nH]1`, the growth is 144% in the assay with RPMI-8226 leukemia; 106% in the assay with OVCAR-8 ovarian; 99.6% in the assay with OVCAR-5 ovarian; 123% with OVCAR-4 ovarian; 121% in the assay on SK-OV-3 ovarian; 99.8% in the assay with IGROV1 ovarian. Moreover, the growth in the assay with OVCAR-3 ovarian is 105%; in the assay on HS 578T breast, 102%; with NCI/ADR-RES ovarian it was 111%; in the assay on T-47D breast it was 101%; with MDA-MB-435 melanoma, 113%; in the assay on SW-620 colon it was 103%. Further, the growth is -92.2% (active) in the assay on MCF7 breast; 103% with HCT-116 colon; 112% in the assay with HCC-2998 colon; 101% with KM12 colon; 114% with MDA-MB-468 breast.
`CCN1CCN(Cc2ccc(C(=O)Nc3cccc(C#Cc4cccc5[nH]nc(N)c45)c3)cc2C(F)(F)F)CC1`: the growth is -30.9% (active) in the assay with RPMI-8226 leukemia; -96.8% (active) in the assay on OVCAR-8 ovarian; -88.8% (active) in the assay with OVCAR-5 ovarian; -24.8% (active) with OVCAR-4 ovarian; -69.2% (active) in the assay with SK-OV-3 ovarian; -44.7% (active) with IGROV1 ovarian. For the same molecule, the growth in the assay with OVCAR-3 ovarian was -22.1% (active); in the assay with HS 578T breast, -15.8% (active); with NCI/ADR-RES ovarian it was -27% (active); in the assay on T-47D breast it was -67.2% (active); in the assay on MDA-MB-435 melanoma, -69.1% (active); with SW-620 colon it was -50.5% (active). The growth in the assay with MCF7 breast was -84.9% (active); in the assay with HCT-116 colon, -86.8% (active); with HCC-2998 colon, -91.5% (active); in the assay on KM12 colon it was -73.2% (active); with MDA-MB-468 breast, -85.5% (active).
